# Shown are actives, neighbours in structure and some others; about 27% of the full set was active somewhere.
# CYP2C9 act – CYP2C9 (human) activation | activation factor at 5 µM | 1.4% of 96,000 active | recombinant CYP2C9, luciferin-H conversion, luminescence; stronger effect = higher value; factor 1 = untreated enzyme, 0 = blocked;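 active = activation factor of 2 or more for CYP2C9 at a 5 µM dose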;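 also: 0 = sulfaphenazole-blocked wells and 1 = vehicle-only wells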
# Cav32 inh – blocks human Cav3.2 T-type calcium channel | 4% of 100,000 active | Cav3.2-expressing cells, Fluo-4 calcium fluorescence FDSS; stronger effect = lower value | AID 449739 | B-score at 10 µM;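 active = single-dose well whose peak fluorescence ratio is a statistical outlier from its plate by either plate-standardised score or position-corrected B-score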
# CYP2C9 inhib – blocks human cytochrome P450 2C9 | P11712 | CYP2C9 Supersomes, luciferin-H conversion, luminescence | inhibition, % at 5 µM | 20% of 96,000 active | AID 777;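 active = blocking of liver enzyme CYP2C9 beyond about 50% at 5 µM, limit read from the data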
# CYP2C19 act – activators of human cytochrome P450 2C19; P33261; recombinant CYP2C19, luciferin-H EGE luminescence; stronger effect = higher value; 0 = fully inhibited enzyme, 1 = untreated enzyme; activation factor at 5 µM; 96,000 tested, under 10 active;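 active = activation factor of at least 2 at 5 µM in the primary screen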;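 also: 0 = wells with 2.5 mM tranylcypromine and 1 = vehicle-only wells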
# Target sequence (P33261 whole entry, looked up): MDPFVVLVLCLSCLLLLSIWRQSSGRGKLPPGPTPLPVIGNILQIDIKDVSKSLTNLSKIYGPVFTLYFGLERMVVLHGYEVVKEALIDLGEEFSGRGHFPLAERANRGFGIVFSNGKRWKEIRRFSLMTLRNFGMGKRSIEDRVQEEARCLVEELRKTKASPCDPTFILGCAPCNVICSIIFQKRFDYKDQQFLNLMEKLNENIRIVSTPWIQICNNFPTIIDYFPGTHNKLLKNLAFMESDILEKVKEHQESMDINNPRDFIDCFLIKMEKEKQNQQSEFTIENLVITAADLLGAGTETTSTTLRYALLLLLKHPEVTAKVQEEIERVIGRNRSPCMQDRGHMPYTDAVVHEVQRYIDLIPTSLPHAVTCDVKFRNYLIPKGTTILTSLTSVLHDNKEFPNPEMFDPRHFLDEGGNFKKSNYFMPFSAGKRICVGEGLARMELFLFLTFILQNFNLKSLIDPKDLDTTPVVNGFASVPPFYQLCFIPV
# CYP2C19 inhib – human CYP2C19 inhibition; P33261; CYP2C19 Supersomes, luciferin-H EGE luminescence, 30 min; inhibition, % at 5 µM; 21% of 96,000 active; AID 778;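 active = CYP2C19 inhibition above a set limit at 5 µM in the primary screen, cut at about 50% in these data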;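 also: plate controls were negative control wells for no effect and 2.5 mM tranylcypromine positive control for full effect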
# Starred values were filed as active, the others as inactive; · = not tested or not shown.
SMILES,CYP2C9 act,Cav32 inh,CYP2C9 inhib,CYP2C19 act,CYP2C19 inhib
CNC(=O)CN(c1ccc(OC)cc1)S(=O)(=O)c1ccc(F)cc1,·,1.07,·,·,·
CC(C)(C)C1=C(C#N)C(c2ccc3c(c2)OCO3)C(C#N)=C(N)O1 (centres undefined),0.1,-0.722,89.7*,0.1,88.6*
O=C(CCc1ccccc1)Nc1ccc(F)cc1F,1,-0.076,4.8,0.4,59.9*
Nc1nn(S(=O)(=O)c2cccc3nsnc23)cc1-c1ccc(Br)cc1,0,-5.92*,99.6*,0,99.8*
Oc1cc2c(cc1O)C1c3ccc(O)c(O)c3OCC1(O)C2 (centres undefined),·,0.508,·,·,·
CCn1c2ccccc2c2nnc(SCC(=O)Nc3cc(C)on3)nc21,0.9,0.395,6.9,0.9,12.3
CC(=O)c1cc(C#N)c(SCC(=O)OC(C)C)nc1C,0.8,0.441,24.5,0.6,36.9
Cc1cc(C(=O)NCCCn2ccnc2)sc1-c1ccccc1,0.1,0.434,89.0*,0,96.7*
CC(C)Cc1nnc(NC(=O)CSc2ccccn2)s1,0.7,-0.717,31.2,0.4,56.5*
Cn1nnc(NC(=O)C(c2ccccc2)c2ccccc2)n1,0.2,-0.178,84.4*,0.6,41.0
COc1ccc(N2CCN(C(=O)COc3ccccc3)CC2)cc1,0.9,0.171,9.3,0.9,5.3
Cc1nn(-c2ccccc2)c(Cl)c1/C=N/Nc1ccc(S(=O)(=O)Nc2ccccc2C(=O)O)cc1[N+](=O)[O-],0.3,·,69.1*,1,4.6
COCCn1c(SCC(=O)N2CC(=O)Nc3ccccc32)nnc1-c1ccoc1C,·,0.407,·,·,·
COc1ccc(C2C3=C(Nc4ncnn42)c2ccccc2CC3)cc1OC (centres undefined),0.6,0.21,36.1,0.4,55.2*
O=C(NCc1ccco1)C1CN(S(=O)(=O)c2ccccc2)CCN1S(=O)(=O)c1ccccc1 (centres undefined),0.5,0.674,50.5*,0.4,56.3*
CCOC(=O)CN(C(=O)Cn1nnc(-c2ccc(C)cc2)n1)C(CC)C(=O)NC1CCCC1 (centres undefined),0.7,-1.79,30.4,0.8,24.6
CN(CCNC(=O)C1CCN(S(=O)(=O)c2cnc[nH]2)CC1)Cc1ccccc1,0.5,1.16,52.3*,0.6,39.7
Cc1ccc(S(=O)(=O)Nc2nc3ccc(S(C)(=O)=O)cc3s2)cc1,0,0.398,97.7*,0.7,28.7
Cc1ccc(NC2=NC(c3ccc(C)cc3)n3c(nc(C)cc3=O)N2)cc1 (centres undefined),0.5,-1.07,50.2*,0.3,71.0*
COC(=O)c1cc2c(C)nn(-c3ccccc3)c2s1,0.9,0.605,10.2,0.5,52.3*
N#CCCCSc1nnnn1-c1cccc(Cl)c1,1.1,0.508,-12.8,0.2,80.3*
COc1ccc(Nc2nc(-c3sc(NC(C)=O)nc3C)cs2)cc1,0.2,·,81.1*,0.2,82.2*
COC(=O)C1C(=O)NC(SC)=C(C#N)C1c1ccccc1F (centres undefined),·,-0.0102,·,·,·
CN(C)S(=O)(=O)c1ccc(/C(O)=C2/C(=O)C(=O)N(Cc3cccnc3)C2c2ccncc2)cc1 (centres undefined),0.6,0.985,37.7,0.8,22.6
CC(C)(NC(=O)N1CCCC1)c1cccc(C(C)(C)NC(=O)N2CCCC2)c1,0.8,-0.279,19.5,1.1,-6.1
SMILES,CYP2C9 act,Cav32 inh,CYP2C9 inhib,CYP2C19 act,CYP2C19 inhib
CCN1C(=O)c2cccc3c(NC(=O)c4ccc(S(=O)(=O)N(C)C)cc4)ccc1c23,0.6,0.498,36.5,0.9,12.6
Cc1cc2cc(CCNC(=O)CC(C)(C)C)c(=O)[nH]c2cc1C,1.2,-0.395,-16.2,1.1,-11.1
c1ccc2c(c1)nc(N1CCOCC1)c1c3ccccc3[nH]c21,0.8,-0.436,15.4,0.8,15.2
COc1ccc(-n2c(Cc3cccn3C)nnc2SCC(=O)NCCc2ccccc2)cc1,0.3,-1.85,73.4*,0.7,34.5
O=c1[nH]c2ccc(S(=O)(=O)N3CCC(Cc4ccccc4)CC3)cc2o1,1.9,1.67,-87.6,1,1.8
Cc1nn2c(N3CCCC3)cc(C(C)C)nc2c1-c1ccccc1,1.1,-0.0884,-14.5,1.1,-8.1
Cc1nn(-c2ccccc2)c(C)c1C(=O)Nc1nnc(-c2ccco2)o1,1.2,-0.329,-22.6,1,-2.0
Cc1ccc(Oc2cc(-n3nc(C)cc3C)ncn2)cc1,·,-0.58,·,·,·
O=C(CCc1ccccc1)Nc1c(F)c(F)c(F)c(F)c1F,0.8,-1.52,17.9,0.7,26.1
Cc1cc(=O)oc2cc(OC(C)C(=O)N3CCOCC3)ccc12 (centres undefined),1,0.115,-0.5,1,-2.6
Cc1cc(C)n(-c2ccc(C(=O)OCC(=O)NCc3ccco3)cc2)n1,0.9,0.348,11.3,1,2.3
O=S(=O)(N1CCCCCC1)N1CCN(S(=O)(=O)N2CCCCC2)CC1,0.8,0.576,20.0,0.9,7.8
CCCN(CC1CC1)S(=O)(=O)c1ccc(-n2cnnn2)c(OC)c1,0.9,0.713,8.1,0,100.4*
CCc1ccccc1NC(=O)N[C@@H](C)C(=O)OC,1,-0.959,3.2,0.9,7.0
Cc1ccc(S(=O)(=O)NCC2CCC(C(=O)NCc3ccco3)CC2)cc1 (centres undefined),0.5,0.228,45.9,0.5,53.5*
Cc1ccc(CNc2ncc(-c3ccc4c(c3)OCO4)n2C)cc1,0.3,-2.91,74.4*,0.3,68.6*
COc1ccc(-c2c3c(=O)n(C)c(=O)n(C)c3cn2-c2cc(OC)ccc2OC)cc1,0.4,1.09,63.2*,0.8,25.0
CC1CN(c2oc(Cc3cccc4ccccc34)nc2C#N)CC(C)O1 (centres undefined),0.4,-1.57,59.7*,0.4,64.2*
Clc1ccc2nc(CN3CCCCC3)cn2c1,0.8,0.653,21.2,0.9,8.7
O=C(CSc1nn(-c2ccccc2)c(=S)s1)NC(=O)NCc1ccco1,0.5,-3.24,46.6,0.7,35.0
Cc1cc(NC(=O)CCC(=O)N(c2cccnc2)C(C(=O)NC2CCCC2)c2ccccc2F)no1 (centres undefined),·,-0.0542,·,·,·
CC1(C)CC(=O)C2=C(C1)N(c1ccccc1)C(=O)CC2c1ccsc1 (centres undefined),0.7,-0.527,26.3,0.1,87.8*
O=C(NCc1ccc2c(c1)OCO2)C1CCCN(S(=O)(=O)c2cccc3cccnc23)C1 (centres undefined),1.2,0.616,-16.1,0.7,29.7
Cc1cccc(OCCOC(=O)C2CCN(S(=O)(=O)c3cccs3)CC2)c1,0.3,-0.48,65.3*,0.5,46.7
Cc1ccc(N(CC(=O)Nc2ccccc2-c2ccccc2)S(=O)(=O)c2ccccc2)cc1,0.4,-2.16,59.6*,0.5,54.9*
O=C(NCCc1cccs1)C12CN(Cc3ccccc3)CC1C(c1cccc([N+](=O)[O-])c1)=NO2 (centres undefined),0.3,-2.3,72.6*,0.5,49.9
COC(=O)c1sccc1-c1ccc(C(=O)Nc2cccc(Cl)c2)o1,0.3,-1.78,72.0*,0.6,42.8
O=C(Nc1ccccn1)[C@@H]1CCC(=O)N1C(=O)OCc1ccccc1,1.1,0.892,-12.5,0.6,43.2

# Source: PubChem BioAssay (several laboratories)
